Data on 1 molecule can be found in PubChem BioAssay AID504381 (The Scripps Research Institute Molecular Screening Center, 2011).

SMILES strings stand for the structures. Unmarked numbers belong to inactive results. No rule for the calls is given here.

The assay relates to BZP Rat Brain Site. The assay can be described thus: radioligand displacement at receptors and transporters – biochemical, PDSP panel, Set 2, late-stage follow-up (AID 504381). The note with it: PDSP radioligand binding panel, at 10 µM, hits give high values.

A word on the inhibition: it is the relative decrease from the control value, in per cent. Regarding `CC(=O)c1ccc2c(c1)Nc1ccccc1S2`, the inhibition is 11.4%.
